Screening data as filed in PubChem BioAssay.
A selection: hits, their analogues and other compounds. The true share with any hit is near 0.58%.
PINK1 expr mod = A Quantitative High throughput Screen to Identify Chemical Modulators of PINK1 Expression; Potency, µM (highest dose often 76.6 µM), without a hit: at the highest dose activation (PINK1 increase), usual class: activators; 410,000 compounds, 0.2% hits; AID 624263, 2012; PINK1 immunofluorescence, high-content cytometry, 24 h; active = well fitted activation curve with a large enough effect; inconclusive = small, poorly fitted or top-dose-only effect; cell line not stated here; also: potency is read from the fitted curve at half-maximal effect; % of control where 0% means no effect; nearly all actives have a fitted effect of over 65% in size
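Fluorescence from anti-PINK1 antibody, together with nuclear and cell stains, was scanned on a laser-scanning cytometer. Before staining, stable-line cells were incubated 24 hours with compounds at 5 concentrations; primary antibody 12 h at 10 degrees C.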
PKM2 activator = qHTS Assay for Activators of Human Muscle isoform 2 Pyruvate Kinase | Pyruvate kinase PKM (Homo sapiens), P14618 | purified PKM2, Kinase-Glo ATP luminescence, activation; response scale: 0% is enzyme alone, no compound | Potency, µM (top dose mostly 57.5 µM), for inactives: top-dose activation, usual class: activators | 260,000 compounds, 0.34% hits | AID 1631, 2009; also: potency is read from the fitted curve at half-maximal effect; % is scaled to controls: 0 for no effect and ±100 for the full control effect; nearly all actives have a fitted effect of over 55% in size
Target sequence (P14618 whole entry, looked up, canonical isoform): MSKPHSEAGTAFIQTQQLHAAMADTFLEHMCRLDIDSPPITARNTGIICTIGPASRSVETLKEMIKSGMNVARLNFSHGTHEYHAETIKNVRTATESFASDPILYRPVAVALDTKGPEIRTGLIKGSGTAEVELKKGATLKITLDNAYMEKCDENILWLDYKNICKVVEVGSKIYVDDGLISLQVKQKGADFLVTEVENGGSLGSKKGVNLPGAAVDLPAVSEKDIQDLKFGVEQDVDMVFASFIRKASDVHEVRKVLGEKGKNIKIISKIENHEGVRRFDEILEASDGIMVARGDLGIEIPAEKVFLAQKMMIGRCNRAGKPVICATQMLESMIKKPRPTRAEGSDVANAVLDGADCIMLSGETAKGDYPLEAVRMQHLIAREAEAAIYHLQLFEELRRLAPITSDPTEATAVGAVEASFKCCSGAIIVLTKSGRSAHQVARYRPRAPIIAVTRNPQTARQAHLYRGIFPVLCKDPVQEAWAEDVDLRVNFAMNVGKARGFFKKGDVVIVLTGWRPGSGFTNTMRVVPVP
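ATP formation by purified human PK-M2, quantified via coupled luciferase luminescence after 1 h at room temperature with 0.1 mM ADP and 0.5 mM PEP final.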
Epigenetic reg = Quantitative High-Throughput Screen for Regulators of Epigenetic Control | 280,000 compounds, 0.2% hits | Potency, µM (doses to about 53.9 µM), for the others: at the highest dose GFP activation, actives largely listed as activators | murine LDR cells, GFP reporter derepression, 30 h | AID 1865, 2009; also: potency is read from the fitted curve at half-maximal effect; % of control where 0% means no effect; nearly all actives have a fitted effect of over 60% in size
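Murine LDR cells carrying a silenced, genomically integrated CMV-driven GFP reporter were exposed to compound for 30 hours at 37 C. After PBS washes, GFP-positive cells (20–120 um objects) were counted by laser-scanning microplate cytometry.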
B2AR arrestin = qHTS assay of beta-arrestin-biased ligands of beta2-adrenergic receptor; Potency, µM (series often up to 46.1 µM), for the others: at the highest dose activation, usual class: activators; Beta-2 adrenergic receptor (Homo sapiens), P07550; 330,000 compounds, 0.02% hits; AID 492947, 2010; beta-arrestin recruitment to beta2AR, cell-based reporter;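 also: potency is read from the fitted curve at half-maximal effect; 0% = DMSO controls and full agonism = EC100 isoproterenol or metaproterenol; nearly all actives have a fitted effect of over 65% in size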
IL2 activator = qHTS of IL-2 Activators | activation, % (series mostly up to about 46 µM) | IL-2 activation reporter assay, cell-based qHTS; stimulated with anti-CD3/CD4/CD28 beads; in transgenic mouse T cells | 360,000 compounds, 0.065% hits | AID 652025, 2013; in the data active = activation above about 50%; inconclusive = mostly about 30% to 49%; also: 0% is about no effect
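First, unstimulated transgenic mouse T cells were exposed to compound for 60 min. Next, anti-CD3/anti-CD4-coated beads with anti-CD28 were added. Finally, after 18 h at 37 degrees C, EGFP and DsRed were imaged.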
The depositor's hits bear a star; ? = inconclusive; · = no result shown; [ ] = remark or other dose. Unless noted, calls follow the shape of the dose curve; as a rule, active = well fitted curve in the direction sought with a large enough effect; inconclusive = small, poorly fitted or top-dose-only effect, or another doubt; inactive = no such curve, though single readings can be large; an effect the other way counts as inactive or inconclusive.

SMILES | PINK1 expr mod | PKM2 activator | Epigenetic reg | B2AR arrestin | IL2 activator
O=S(=O)(c1ccc2c(c1)OCCO2)N1CCN(Cc2ccc3c(c2)OCO3)CC1 | -5% | 3.5µM* | -2% | 0% | -2
Cc1cc(C)n(-c2cc(N3CCN(S(=O)(=O)c4ccc5ccccc5c4)CC3)ccc2[N+](=O)[O-])n1 | 2% | 1% | -2% | 0% | 0
O=C(OCc1ccc2c(c1)OCO2)c1ccc(S(=O)(=O)N2CCCC2)cc1 | 2% | 8.9µM* | 0% | 0% | 0
Cc1ccc(Nc2c(-c3ccc(C)o3)nc3cnccn23)cc1 | 1% | 11µM* | -1% | 0% | 1
N#C/C(=C/c1ccc(Sc2nc3ccccc3[nH]2)o1)c1cccc(Br)c1 | 18µM* | 9% | -10% | 0% | -1
Cc1cc(-c2ccccc2)c2c3c(c(-c4ccccc4)n2n1)c(=O)n(C)c(=O)n3C | ? | 9% | ? | 0% | 70*
CN1CCCN(S(=O)(=O)c2ccc3ccccc3c2)CC1 | 0% | 20µM* | · | 0% | -4
COc1cc(CN2CCC3(CC2)CC3C(=O)Nc2ccc3sc(C)nc3c2)ccc1F (centres undefined) | 0% | · | · | · | ·
Cc1ccc(-c2nc3cnccn3c2Nc2ccccc2)o1 | 3% | 27% | 18% | 5% | -2
Cn1c2ccccc2c2cc(C(=O)N3CCOc4ccc(C(C)(O)CCn5cccn5)cc4C3)ccc21 (centres undefined) | 0% | · | · | · | ·
CC1(C)CC2(CC(c3ccc(F)cc3)c3ccc(O)cc3O2)NC(=S)N1 (centres undefined) | 2% | 0% | -2% | 0% | -2
O=C1COc2ccc(S(=O)(=O)N3CCc4ccccc43)cc2N1 | 0% | 14µM* | 0% | 4% | 2
O=C(Nc1ccccc1)c1ccccc1NS(=O)(=O)c1ccc(Cl)s1 | ? | 0% | -1% | 0% | -4
Cc1cc(F)ccc1S(=O)(=O)Nc1ccccc1C(=O)Nc1ncn[nH]1 | 2% | 5% | -7% | 0% | 0
Cc1cc(C)n(-c2nc(NC(C)(C)C)nc(NC(C)(C)C)n2)n1 | 1% | -1% | 0% | ? | 3
Cc1nc(N2CCc3ccccc3C2)[nH]c(=O)c1CCC(C)C | 11µM* | -13% | 0% | -3% | 3
Oc1cc(-c2nc3ccccc3s2)cc2c1OCCN(Cc1cccn1-c1ncccn1)C2 | 4% | · | · | · | ·
CC(=O)C(C(C)=O)c1c(Cl)c(O)c(O)c2c(C(=O)c3ccccc3)coc12 | 16µM* | ? | ? | 0% | -1
COCC1CCCN(Cc2ccc3c(c2)CN(C(=O)c2ccc(-c4ccc(C)o4)cc2)CCO3)C1 (centres undefined) | 1% | · | · | · | ·
Cc1onc(-c2ccccc2Cl)c1C(N)=O | 0% | 1% | -2% | 0% | 0
C=CCc1cccc2cc(-c3nc4ccc(C)cc4[nH]3)c(=O)oc12 | -1% | · | 4µM* | · | ·
COc1cccc(NC(=O)CSc2ccc(-c3ccco3)nn2)c1 | -1% | 3.2µM* | · | -1% | -2
COCC1CCCN(Cc2ccc3c(c2)CN(C(=O)c2sc(C)nc2C)CCO3)C1 (centres undefined) | -1% | · | · | · | ·
COc1ccc(-c2ccnc(-n3ncc(C(=O)NCc4cccnc4)c3C3CC3)n2)cc1F | 1% | · | · | · | ·
COCC1CCCN(Cc2ccc3c(c2)CN(C(=O)c2cccnc2OC)CCO3)C1 (centres undefined) | 0% | · | · | · | ·
SMILES | PINK1 expr mod | PKM2 activator | Epigenetic reg | B2AR arrestin | IL2 activator
Cc1cccc(CNc2ncnc3ccc(-c4cccc(C)c4)cc23)c1 | · | · | · | 0% | ·
CCN1C(=O)C(=O)c2cc(C)ccc21 | 3% | · | · | -2% | 2
c1ccc(-c2n[nH]c(-c3ccccn3)n2)nc1 | 1%[38.3 µM] | -33% | 1% | 0% | -4
CCOC(=O)[C@@H]1[C@H]2COc3cc(OC)ccc3[C@H]2N2C(=O)N(c3ccc(C(F)(F)F)cc3)C(=O)[C@]12C | 40µM* | · | · | 0% | -1
O=C1C=CC(=O)N1c1ccc(Sc2ccc([N+](=O)[O-])cc2)cc1 | · | 32µM* | 7% | 0% | ·
Cc1cccc(CSc2nn3c(=O)c(C)nnc3s2)c1 | 4% | 10µM* | 1% | 0% | 0
O=C1C=C(NC2CCCC2)CC(c2ccccc2)C1 (centres undefined) | 7% | 3% | 1% | 3.5µM* | 5
Cc1ccc(S(=O)(=O)N2CCN(C(=O)C(C)Cn3nc(C)c(C)c3C)CC2)cc1C (centres undefined) | -2% | 2% | · | -1% | -1
CC1(C)CC(=O)C2=C(C1)NC(SCC(=O)Nc1ccccc1)=C(C#N)C2c1ccco1 (centres undefined) | 2% | 7% | 6% | 0% | 0
O=C(NNC(=S)NC(=O)c1ccccc1Cl)c1cccc([N+](=O)[O-])c1 | 0% | · | · | 0% | -2
Cc1ccc2nc(/C(C#N)=C\c3ccc([N+](=O)[O-])o3)[nH]c2c1 | ? | -5% | 1µM* | 0% | 9
O=C(Nc1ccccc1)C1C2CCC3C(CCC21)C3(Cl)Cl (centres undefined) | 2% | 1% | 0% | -1% | -1
O=C(c1cccc(N2CCCC2=O)c1)N1CCC(Oc2cccc(CN3CCN(c4ccccn4)CC3)c2)CC1 | 0% | · | · | · | ·
Cc1cnc(-n2ncc(C(=O)NCCc3ccncc3)c2-c2cccs2)nc1-c1ccc(F)cc1 | 1% | · | · | · | ·
COc1cccc(CN2C(=O)NC(C)(C3CCN(Cc4cc(Cl)ccc4O)CC3)C2=O)c1OC (centres undefined) | -1% | · | · | · | ·
CCCCn1c(SCn2nnc3ccccc3c2=O)nc2cc(S(N)(=O)=O)ccc21 | · | 6% | 0% | 0% | 0
Cc1ccccc1Sc1c(C#N)c(-c2ccccc2)nn1C | 7.1µM* | 2% | 0% | -2% | -2
Cc1ncc2c(c1CNS(=O)(=O)N(C)C)CCN(C(=O)/C=C/c1cccc(F)c1)C2 | 0% | · | · | · | ·
COc1cc2ccccc2nn1 | 0% | 3% | 2% | 0% | -4
COc1ccc(CCNC(=O)c2cnn(-c3nccc(-c4cccs4)n3)c2C)cc1OC | 1% | · | · | · | ·
CN1CCN(Cc2cc(Cl)c3cccnc3c2OC(=O)c2cccs2)CC1 | -3% | -4% | 3.5µM* | -1% | -1
O=C(/C=C/c1ccc(F)cc1)NCC1Cc2cccc(-c3ncccn3)c2O1 (centres undefined) | 1% | · | · | · | ·
CCc1nc2ccccc2n1Cc1cc(=O)n2cc(C)ccc2n1 | -1% | 16µM* | 1% | -1% | -2
CCN(CC)c1ccc2cc(-c3nc(-c4ccccc4)no3)c(=O)oc2c1 | 1% | · | 14µM* | · | ·
